The full list was thinned out, with hits kept by preference.
Pf apPOL inh: Pf-apPOL inhibitors, biochemical, fluorescence; inhibition, % at 10 µM; AID 1794808, 2022; actives 0.25% (n = 210,000); Recombinant Pf-apPOL, molecular beacon fluorescence, 1.5 h
mHTT-CaM PPI inh: mutant huntingtin-calmodulin interaction inhibitors – biochemical, AlphaScreen, primary screen | P42858 | AlphaScreen His-mHTT/GST-CaM binding, luminescence | inhibition, % at 15 µM | actives 3.6% (n = 190,000) | AID 1671202, 2021
Target sequence (P42858 whole entry, looked up, change not shown): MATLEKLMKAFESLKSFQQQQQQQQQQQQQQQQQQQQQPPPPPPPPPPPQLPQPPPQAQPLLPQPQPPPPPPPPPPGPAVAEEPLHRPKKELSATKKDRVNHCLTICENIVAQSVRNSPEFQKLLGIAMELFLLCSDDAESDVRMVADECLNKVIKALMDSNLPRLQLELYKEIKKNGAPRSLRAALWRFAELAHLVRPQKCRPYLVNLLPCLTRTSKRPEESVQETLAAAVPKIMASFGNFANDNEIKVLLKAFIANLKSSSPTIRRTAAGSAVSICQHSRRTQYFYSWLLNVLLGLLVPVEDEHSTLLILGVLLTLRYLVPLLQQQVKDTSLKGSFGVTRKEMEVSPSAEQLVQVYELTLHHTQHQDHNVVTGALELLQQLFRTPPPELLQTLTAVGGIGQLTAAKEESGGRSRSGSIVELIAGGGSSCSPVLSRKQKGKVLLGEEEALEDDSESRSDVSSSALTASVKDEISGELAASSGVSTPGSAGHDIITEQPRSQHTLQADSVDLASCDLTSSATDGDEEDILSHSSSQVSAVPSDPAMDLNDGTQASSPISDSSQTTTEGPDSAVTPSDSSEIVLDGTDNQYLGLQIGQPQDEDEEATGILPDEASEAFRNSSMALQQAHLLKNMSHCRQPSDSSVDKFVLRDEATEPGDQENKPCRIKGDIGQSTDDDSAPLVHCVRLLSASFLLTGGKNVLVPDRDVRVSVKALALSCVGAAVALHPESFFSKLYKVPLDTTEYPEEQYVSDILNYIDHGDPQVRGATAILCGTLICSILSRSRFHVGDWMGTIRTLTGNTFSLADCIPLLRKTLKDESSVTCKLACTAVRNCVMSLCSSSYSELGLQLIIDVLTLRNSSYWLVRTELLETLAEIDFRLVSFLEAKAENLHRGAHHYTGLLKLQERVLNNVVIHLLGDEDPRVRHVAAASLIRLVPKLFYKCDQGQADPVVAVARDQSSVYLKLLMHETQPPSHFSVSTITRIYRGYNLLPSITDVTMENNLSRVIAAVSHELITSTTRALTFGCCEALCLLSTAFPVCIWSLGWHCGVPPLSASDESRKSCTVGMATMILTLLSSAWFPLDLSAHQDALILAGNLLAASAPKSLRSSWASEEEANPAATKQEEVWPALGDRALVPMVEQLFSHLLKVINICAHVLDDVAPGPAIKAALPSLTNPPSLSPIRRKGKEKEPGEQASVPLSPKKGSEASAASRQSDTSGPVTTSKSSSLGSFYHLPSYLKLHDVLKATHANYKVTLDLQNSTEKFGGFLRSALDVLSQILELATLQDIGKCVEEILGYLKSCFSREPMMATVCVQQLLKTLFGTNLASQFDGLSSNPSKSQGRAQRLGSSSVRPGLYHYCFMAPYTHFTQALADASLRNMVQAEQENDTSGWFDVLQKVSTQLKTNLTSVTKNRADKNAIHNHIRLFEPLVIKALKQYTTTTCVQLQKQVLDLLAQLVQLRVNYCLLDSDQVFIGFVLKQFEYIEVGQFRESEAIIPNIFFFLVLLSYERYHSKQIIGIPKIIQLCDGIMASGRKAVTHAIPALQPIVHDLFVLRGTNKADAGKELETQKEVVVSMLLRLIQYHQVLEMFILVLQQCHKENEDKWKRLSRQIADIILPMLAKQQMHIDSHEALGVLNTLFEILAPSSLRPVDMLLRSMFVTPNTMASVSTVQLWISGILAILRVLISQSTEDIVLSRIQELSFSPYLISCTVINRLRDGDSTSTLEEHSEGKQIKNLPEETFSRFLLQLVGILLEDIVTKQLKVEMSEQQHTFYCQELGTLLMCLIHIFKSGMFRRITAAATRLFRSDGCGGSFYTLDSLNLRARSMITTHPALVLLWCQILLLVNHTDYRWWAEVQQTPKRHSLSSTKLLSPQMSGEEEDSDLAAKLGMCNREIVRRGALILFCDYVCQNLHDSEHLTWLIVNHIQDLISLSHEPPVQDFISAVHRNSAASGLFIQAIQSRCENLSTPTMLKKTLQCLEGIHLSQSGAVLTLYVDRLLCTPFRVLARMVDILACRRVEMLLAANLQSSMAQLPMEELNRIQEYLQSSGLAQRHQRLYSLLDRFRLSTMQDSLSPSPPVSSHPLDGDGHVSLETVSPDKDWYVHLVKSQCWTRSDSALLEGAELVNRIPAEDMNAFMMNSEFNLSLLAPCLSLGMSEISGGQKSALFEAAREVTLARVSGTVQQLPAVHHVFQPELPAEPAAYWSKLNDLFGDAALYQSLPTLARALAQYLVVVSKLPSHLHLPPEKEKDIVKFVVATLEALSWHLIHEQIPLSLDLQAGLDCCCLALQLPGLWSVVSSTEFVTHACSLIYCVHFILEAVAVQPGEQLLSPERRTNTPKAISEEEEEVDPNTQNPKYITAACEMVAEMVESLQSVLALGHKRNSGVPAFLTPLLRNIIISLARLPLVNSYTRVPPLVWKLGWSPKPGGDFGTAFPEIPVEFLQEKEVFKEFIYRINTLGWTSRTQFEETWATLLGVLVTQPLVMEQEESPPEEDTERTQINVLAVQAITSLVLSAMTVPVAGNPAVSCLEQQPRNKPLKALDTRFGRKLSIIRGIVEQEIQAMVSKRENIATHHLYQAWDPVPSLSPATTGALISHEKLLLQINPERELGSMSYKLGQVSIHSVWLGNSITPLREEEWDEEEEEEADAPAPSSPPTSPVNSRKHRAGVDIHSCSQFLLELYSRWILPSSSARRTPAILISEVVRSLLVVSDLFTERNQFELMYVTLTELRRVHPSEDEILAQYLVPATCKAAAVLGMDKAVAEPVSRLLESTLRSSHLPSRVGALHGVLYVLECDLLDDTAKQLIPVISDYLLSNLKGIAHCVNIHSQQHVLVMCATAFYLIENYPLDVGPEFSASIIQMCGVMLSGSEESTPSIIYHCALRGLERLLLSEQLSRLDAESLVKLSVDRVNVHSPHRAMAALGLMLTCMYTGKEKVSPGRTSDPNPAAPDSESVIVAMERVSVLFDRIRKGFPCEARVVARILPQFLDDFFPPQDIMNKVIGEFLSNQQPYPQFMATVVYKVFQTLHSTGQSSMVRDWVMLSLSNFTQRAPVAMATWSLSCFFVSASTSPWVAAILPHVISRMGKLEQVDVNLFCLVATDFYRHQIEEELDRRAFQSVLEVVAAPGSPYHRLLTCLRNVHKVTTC
Numbers stand for hits; n = inactive; x = no result given; + = active, no number. Cut-off read from the data, not from the text of the source: active = inhibition above about 50%; inactive = the rest.

SMILES	Pf apPOL inh	mHTT-CaM PPI inh
O=C1CCC(OCc2ccccc2)CCN1[C@H](CSc1ccccc1)Cc1ccccc1 (stereo partly specified)	n	53
O=C(c1ccccc1)N1CCC(CCNS(=O)(=O)c2ccc3c(c2)CCCC3)CC1	n	60.2
O=C(COc1ccc(Cl)cc1Cl)NCCn1ccc2ccccc21	n	n
Cc1cc(C)cc(-n2cc(-c3ccc4c(c3)OCO4)[nH]c2=O)c1	n	n
COc1ccc(N2CCC(CNS(=O)(=O)c3cccc(C(F)(F)F)c3)C2)cc1 (stereo unspecified)	n	73.0
N#Cc1nc(COc2ccccc2Cl)oc1NCc1cccnc1	n	n
COc1ccccc1OCC(=O)NCc1ccccn1	n	n
COc1ccc2nc(-c3ccco3)c(-c3ccco3)nc2c1	n	99
CN(C)/C=C/c1c(C=O)c2cc([N+](=O)[O-])ccc2n1C	n	100
COc1ccccc1/C=C1\SC(=O)N(c2ccc(Cl)cc2)C1=O	n	n
CCn1ccc2oc(C)c(C(=O)N3CCN(C4CCCCC4)CC3)c2c1=O	n	n
CC1CC(N(C(=O)c2ccccc2Cl)c2ccccc2)c2ccccc2N1 (stereo unspecified)	n	98
O=C1NN(c2ccc(Br)cc2)C(=O)/C1=C/c1ccc([N+](=O)[O-])o1	n	97
CCOC(=O)C(C#N)=C(Nc1ccc(C(=O)OCC)cc1)SC	n	x
O=C(c1ccc(F)c(F)c1)N1CCCC1c1nc(-c2ccc(F)cc2F)no1 (stereo unspecified)	n	n
CC(O)=Cc1nc2ccccc2nc1C=C(C)O	n	n
CCN(CC)c1ncc2c(n1)CCC(C(=O)N1CCN(c3ccc(C)cc3)CC1)C2 (stereo unspecified)	n	n
COCCNC(=O)N(Cc1ccsc1)C1CC1	n	n
O=[N+]([O-])c1ccc(OCCOc2cccc3cccnc23)cc1	n	n
CCCn1cc2c3c(cccc31)CN(C(=O)COc1ccc(F)cc1)CC2	n	54.8
CCCCN(C)CCCNC(=O)CN1C(=O)/C(=C/c2cccc(Cl)c2)Sc2ccccc21	n	98
COc1ccc(S(=O)(=O)N2CCCN(c3c(Cl)cncc3Cl)CC2)cc1OC	n	x
CCCCN(CC)S(=O)(=O)c1ccc(C(=O)Nc2nc(-c3ccccn3)cs2)cc1	n	96
O=C(Nc1c2c(nn1-c1ccccc1)CSC2)C1CC1	n	n
CC(=O)c1ccc(NC(=O)C2CC3CCCN3C23C(=O)N(C)c2ccccc23)cc1 (stereo unspecified)	n	n
SMILES	Pf apPOL inh	mHTT-CaM PPI inh
Clc1ccc(OCCn2cnc3ccccc32)c(Cl)c1	n	n
O=c1[nH]c2ccccc2n1CCCSc1nc2ccccc2o1	n	51.0
NC(=O)CSc1nc2ccccc2nc1SCC(N)=O	n	n
O=[N+]([O-])c1ccc(NN=Cc2ccccc2)c([N+](=O)[O-])c1	n	x
Cc1ccc(N2CC(C(=O)NCc3ccccc3)CC2=O)cc1 (stereo unspecified)	n	n
COc1ccccc1C1CC(c2ccc(F)cc2)=NN1C(=O)CN1CCC(C)CC1 (stereo unspecified)	n	93
Cc1ccc(C)n1Cc1ccc(C(=O)O)cc1	n	53
COc1ccccc1N(CC(N)=O)S(=O)(=O)c1ccccc1	n	n
Cc1ccc(CN2C(=O)CCC2(C)C(=O)NCc2ccccc2)o1 (stereo unspecified)	n	n
COc1cccc(/C=C2\CCC3=C2OC(N)=C(C#N)C3c2cccc(OC)c2)c1 (stereo unspecified)	n	78
C=CCOc1ccc(C(Nc2ccccn2)c2ccc3cccnc3c2O)cc1 (stereo unspecified)	n	99.0
O=C(Nc1nnc(Cc2ccc(Cl)cc2Cl)s1)c1ccco1	n	n
COc1ccc(C2CC(=O)C3=C(C2)Nc2ccccc2NC3c2ccc(Cl)c([N+](=O)[O-])c2)cc1 (stereo unspecified)	n	52.0
CCCCC[C@H](C)N1C[C@H](COCc2ccccc2)Oc2cc(N3CCC[C@@H]3COC)ccc2S1(=O)=O	n	n
CC1CCN(c2ccc(N3CCC(C(=O)NCc4ccccn4)CC3)nn2)CC1	n	71
COc1cc(C2Oc3ccccc3C3CC(c4ccccc4)=NN32)cc(OC)c1OC (stereo unspecified)	x	n
COc1ccc(CNc2ccc(F)c(Cl)c2)c(OC)c1	n	n
Cc1ccccc1C(=O)N1CCCC(c2nc(CCNC(=O)C(C)C)cs2)C1 (stereo unspecified)	n	n
O=C(CN1C(=O)CCSc2ccccc21)NC1CC1	n	n
Cc1ccnc(Nc2nc(CC(=O)Nc3ccc4c(c3)OCCO4)cs2)c1	n	n
COCC(=O)Nc1cnc(-c2ccc(C(F)(F)F)cc2)nc1	n	n
Cc1cc(Cl)ccc1OCC(O)CN1CCN(C)CC1 (stereo unspecified)	n	n
CCOc1cc(-c2ccc(OCc3ccccc3)c(OC)c2)cc(=O)c2c(C)oc(C)c12	n	70.0
Cn1cc(C(=O)NCCc2c[nH]c3ccccc23)c2[nH]c(=O)n(Cc3ccccc3)c(=O)c21	n	56
O=C(Nc1nc(-c2ccccc2)cs1)c1ccccc1	n	n
SMILES	Pf apPOL inh	mHTT-CaM PPI inh
CCCn1c(-c2ccc(S(=O)(=O)N3CCOCC3)cc2)csc1=Nc1ccccc1	n	n
N#Cc1cccc(NC(=O)CCC(=O)O)c1	n	n
NC(=O)CSc1ccc(-c2ccccn2)nn1	n	100.1
Cc1ccnc(Nc2nc(-c3cccs3)cs2)c1	n	n
COc1cc(Cn2cc(CC(=O)NCC3CCCO3)c3ccccc32)cc(OC)c1 (stereo unspecified)	n	n
COc1ccc(S(=O)(=O)CCC(=O)Nc2ncc(Br)s2)cc1	n	n
Cc1cc(C)c(S(=O)(=O)N2CCCC(C)(C(=O)NCc3ccc(F)cc3)C2)c(C)c1 (stereo unspecified)	n	91
COCCn1cc2c3c(cccc31)CN(C(=O)Cc1cccc(OC)c1)CC2	n	n
Cc1ccc(C2CC(c3cccs3)n3ncnc3N2)cc1 (stereo unspecified)	n	n
CCOc1cc(/C=C2\NC(=O)NC2=O)cc(Cl)c1OCc1ccccc1F	n	68
COc1cc(/C=C2\C(=O)NN(c3ccc(C)c(C)c3)C2=O)cc(OC)c1OC	n	n
COCOCCn1cc(CN2CCS(=O)(=O)N(Cc3ccc(-c4ccc(C)cc4)cc3)C(C)C2=O)nn1 (stereo unspecified)	n	n
CCC(=O)NC(c1ccccc1Cl)c1ccc2cccnc2c1O (stereo unspecified)	n	100.1
CCN(CC)C(=O)Sc1cccc2cccnc12	n	n
Cc1cccc(NC(c2cccc(O)c2)c2ccc3ccc(C)nc3c2O)n1 (stereo unspecified)	n	89

Screens from PubChem BioAssay.
